# From PubChem BioAssay (EPA / NIEHS)
# Calls of active or inactive are those of the source. The calls were made as follows: active = hit-call score of the fitted dose curve at least 0.9, where 1 is the maximum; inactive = score below 0.9.
# Tests used:
# Conditions in all cases: mRNA level, 48 h; actives raise or lower the signal
# [1] = read-out: adenosine kinase (ADK) gene, ADK (gene 132); assay: LTEA_HepaRG_ADK: Life Technologies and Expression Analysis (LTEA) Assay for adenosine kinase (ADK) gene using HepaRG (AID 2283471)
# Summary of the method: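 HepaRG (human liver), 48 h chemical exposure, 8-pt half-log series, top 100 uM, 0.5% DMSO vehicle. Readout: ADK mRNA by qRT-PCR vs housekeeping genes; bidirectional curve fit relative to DMSO baseline.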
# [2] = read-out: BCL2L11 (gene 10018); assay: LTEA_HepaRG_BCL2L11: Life Technologies and Expression Analysis (LTEA) Assay for Bcl-2 (BCL2L11) gene using HepaRG (AID 2283473)
# Summary of the method: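 Read-out is BCL2L11 transcript level by qRT-PCR, normalized to three housekeeping genes and fitted bidirectionally against 0.5% DMSO vehicle. HepaRG cells received chemicals for 48 h in serum-free induction medium, 100 uM down in half-log dilutions.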
# [3] = read-out: Apolipoprotein A-V (APOA5) gene, APOA5 (gene 116519); assay: LTEA_HepaRG_APOA5: Life Technologies and Expression Analysis (LTEA) Assay for Apolipoprotein A-V (APOA5) gene using HepaRG (AID 2283474)
# Summary of the method: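 Readout is APOA5 transcript level by qRT-PCR on Fluidigm dynamic arrays, normalized to three housekeeping genes. HepaRG cultures received chemicals for 48 h at up to 100 uM (half-log steps, 0.5% DMSO), with gain or loss scored relative to DMSO.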
# [4] = read-out: Apoptosis regulator Bcl-2 (Homo sapiens) (UniProt P10415); assay: LTEA_HepaRG_BCL2: Life Technologies and Expression Analysis (LTEA) Assay for Bcl-2 gene using HepaRG (AID 2283475)
# Summary of the method: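 Each chemical was tested in duplicate on HepaRG cultures held in serum-free induction medium for 48 h, highest concentration 100 uM with half-log dilutions. Transcript levels came from multiplexed qRT-PCR, normalised to housekeeping genes; activity was scored in either direction relative to DMSO.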
# [5] = read-out: Bcl-2 (BID) gene, BID (gene 637); assay: LTEA_HepaRG_BID: Life Technologies and Expression Analysis (LTEA) Assay for Bcl-2 (BID) gene using HepaRG (AID 2283476)
# Summary of the method: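 Assay used HepaRG hepatic cells treated 48 h in serum-free medium with half-log dilutions from 100 uM. Endpoint: BID mRNA, qRT-PCR, normalized to ACTB/GAPDH/POLR2A.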
# [6] = read-out: Caspase-3 (Homo sapiens) (UniProt P42574); assay: LTEA_HepaRG_CASP3: Life Technologies and Expression Analysis (LTEA) Assay for cysteine-aspartic acid protease (CASP3) using HepaRG (AID 2283477)
# Summary of the method: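 Read-out is CASP3 mRNA level by TaqMan qRT-PCR in human HepaRG cells after 48 h chemical exposure. Eight half-log concentrations topping at 100 uM were tested in 0.5% DMSO; gain or loss was fitted relative to DMSO.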
# [7] = read-out: Cytochrome P450 (CYP24A1), CYP24A1 (gene 1591); assay: LTEA_HepaRG_CYP24A1: Life Technologies and Expression Analysis (LTEA) Assay for Cytochrome P450 (CYP24A1) using HepaRG (AID 2283478)
# Summary of the method: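 HepaRG, 48 h chemical exposure, 8-pt half-log CRC from 100 uM, 0.5% DMSO vehicle, duplicates. Endpoint: CYP24A1 mRNA by Fluidigm TaqMan qRT-PCR, normalized ACTB/GAPDH/POLR2A; gain/loss fit vs DMSO.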
# [8] = read-out: Cytochrome P450 (CYP1A2), CYP1A2 (gene 1544); assay: LTEA_HepaRG_CYP1A2: Life Technologies and Expression Analysis (LTEA) Assay for Cytochrome P450 (CYP1A2) using HepaRG (AID 2283479)
# Summary of the method: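 CYP1A2 transcript induction or loss, quantified by Fluidigm qRT-PCR against three housekeeping genes, was fitted bidirectionally against 0.5% DMSO controls. Human HepaRG cells received eight half-log concentrations from 100 uM over 48 h.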
# [9] = read-out: cysteine-aspartic acid protease (CASP8), CASP8 (gene 841); assay: LTEA_HepaRG_CASP8: Life Technologies and Expression Analysis (LTEA) Assay for cysteine-aspartic acid protease (CASP8) using HepaRG (AID 2283480)
# Summary of the method: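 CASP8 transcript measured by TaqMan qRT-PCR with ACTB/GAPDH/POLR2A normalization, after 48 h chemical exposure of HepaRG cells in serum-free induction medium. Eight concentrations, top 100 uM, half-log steps, 0.5% DMSO vehicle; fits in both directions versus DMSO.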
# [10] = read-out: Cytochrome P450 (CYP2B6), CYP2B6 (gene 1555); assay: LTEA_HepaRG_CYP2B6: Life Technologies and Expression Analysis (LTEA) Assay for Cytochrome P450 (CYP2B6) using HepaRG (AID 2283481)
# Summary of the method: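 HepaRG cells plated 48 h, switched to serum-free induction medium, then dosed 48 h (8 points, half-log from 100 uM, 0.5% DMSO). RNA isolated; CYP2B6 expression measured by qRT-PCR; gain or loss fitted relative to DMSO.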
# [11] = read-out: Cytochrome P450 2C19 (Homo sapiens) (UniProt P33261); assay: LTEA_HepaRG_CYP2C19: Life Technologies and Expression Analysis (LTEA) Assay for CYP2C19 using HepaRG (AID 2283482)
# Summary of the method: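 Transcript levels of CYP2C19 were quantified by qRT-PCR after HepaRG cells were treated for 48 hours with test chemicals up to 100 uM (eight half-log concentrations, 0.5% DMSO vehicle). Gain or loss of signal was fitted relative to DMSO.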
# [12] = read-out: CYP2C8 (gene 1558); assay: LTEA_HepaRG_CYP2C8: Life Technologies and Expression Analysis (LTEA) Assay for CYP2C8 using HepaRG (AID 2283483)
# Summary of the method: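 CYP2C8 expression measured by TaqMan qRT-PCR and normalized to three housekeeping genes. HepaRG cultures were treated for 48 h with an eight-point half-log series topping at 100 uM, vehicle 0.5% DMSO, duplicates; fitted both directions against DMSO.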
# [13] = read-out: CYP2C9 (gene 1559); assay: LTEA_HepaRG_CYP2C9: Life Technologies and Expression Analysis (LTEA) Assay for CYP2C9 using HepaRG (AID 2283484)
# Summary of the method: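 CYP2C9 transcript level, quantified by TaqMan qRT-PCR against three housekeeping genes, was fitted bidirectionally relative to 0.5% DMSO. HepaRG cultures were treated 48 h, in duplicate, at eight half-log concentrations topping at 100 uM.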
# [14] = read-out: CYP2E1 (gene 1571); assay: LTEA_HepaRG_CYP2E1: Life Technologies and Expression Analysis (LTEA) Assay for CYP2E1 using HepaRG (AID 2283485)
# Summary of the method: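 Assay uses 48 h exposure of HepaRG hepatic cells, eight concentrations to 100 uM. Expression of CYP2E1 is quantified by TaqMan qRT-PCR with ACTB, GAPDH and POLR2A normalization; curves fitted in both directions relative to vehicle.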
# [15] = read-out: CYP4A11 (gene 1579); assay: LTEA_HepaRG_CYP4A11: Life Technologies and Expression Analysis (LTEA) Assay for CYP4A11 using HepaRG (AID 2283486)
# Summary of the method: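 HepaRG, 48 h chem exposure, 8 conc (100 uM top, half-log), 0.5% DMSO vehicle; qRT-PCR readout, housekeeping-gene normalized; bidirectional curve fit vs DMSO baseline.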
# [16] = read-out: Cytochrome P450 3A4 (Homo sapiens) (UniProt P08684); assay: LTEA_HepaRG_CYP3A4: Life Technologies and Expression Analysis (LTEA) Assay for CYP3A4 using HepaRG (AID 2283487)
# Summary of the method: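 CYP3A4 transcript measured by TaqMan qRT-PCR and normalized to three housekeeping genes after 48 h chemical exposure of human HepaRG cells. Top concentration 100 uM, half-log steps, 0.5% DMSO vehicle; gain or loss fitted against DMSO baseline.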
# [17] = read-out: DNA damage-inducible transcript 3 (DDIT3), DDIT3 (gene 1649); assay: LTEA_HepaRG_DDIT3: Life Technologies and Expression Analysis (LTEA) Assay for DNA damage-inducible transcript 3 (DDIT3) using HepaRG (AID 2283488)
# Summary of the method: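 Eight-point concentration-response (100 uM highest, half-log dilutions) in HepaRG, 48 h, duplicate wells. Endpoint: qRT-PCR mRNA, normalized (ACTB, GAPDH, POLR2A), bidirectional fitting with DMSO as baseline.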
# [18] = read-out: Pro-epidermal growth factor (Homo sapiens) (UniProt P01133); assay: LTEA_HepaRG_EGF: Life Technologies and Expression Analysis (LTEA) Assay for Epidermal growth factor (EGF) using HepaRG (AID 2283489)
# Summary of the method: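 HepaRG, 48 h dosing, 100 uM top, half-log x8, 0.5% DMSO. Readout: TaqMan qRT-PCR (Fluidigm array), housekeeping-normalized. Gain or loss of signal fit vs DMSO.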
# [19] = read-out: Early growth response protein 1 (EGR1) transcription factor, EGR1 (gene 1958); assay: LTEA_HepaRG_EGR1: Life Technologies and Expression Analysis (LTEA) Assay for Early growth response protein 1 (EGR1) transcription factor using HepaRG (AID 2283490)
# Summary of the method: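 EGR1 transcript levels quantified by qRT-PCR (Fluidigm arrays) against three housekeeping genes after 48 h chemical exposure of HepaRG cells. Eight-point half-log series topping at 100 uM, 0.5% DMSO vehicle, analyzed for gain or loss.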
# Apoptosis regulator Bcl-2 (Homo sapiens), sequence (P10415 whole entry, looked up): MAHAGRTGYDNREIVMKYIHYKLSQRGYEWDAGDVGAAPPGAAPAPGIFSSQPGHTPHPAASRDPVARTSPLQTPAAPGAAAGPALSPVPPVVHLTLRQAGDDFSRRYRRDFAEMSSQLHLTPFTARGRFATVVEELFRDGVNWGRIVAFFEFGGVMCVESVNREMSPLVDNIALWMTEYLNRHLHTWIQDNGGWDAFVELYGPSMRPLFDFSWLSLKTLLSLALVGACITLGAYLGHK
# Cytochrome P450 3A4 (Homo sapiens), sequence (P08684 whole entry, looked up): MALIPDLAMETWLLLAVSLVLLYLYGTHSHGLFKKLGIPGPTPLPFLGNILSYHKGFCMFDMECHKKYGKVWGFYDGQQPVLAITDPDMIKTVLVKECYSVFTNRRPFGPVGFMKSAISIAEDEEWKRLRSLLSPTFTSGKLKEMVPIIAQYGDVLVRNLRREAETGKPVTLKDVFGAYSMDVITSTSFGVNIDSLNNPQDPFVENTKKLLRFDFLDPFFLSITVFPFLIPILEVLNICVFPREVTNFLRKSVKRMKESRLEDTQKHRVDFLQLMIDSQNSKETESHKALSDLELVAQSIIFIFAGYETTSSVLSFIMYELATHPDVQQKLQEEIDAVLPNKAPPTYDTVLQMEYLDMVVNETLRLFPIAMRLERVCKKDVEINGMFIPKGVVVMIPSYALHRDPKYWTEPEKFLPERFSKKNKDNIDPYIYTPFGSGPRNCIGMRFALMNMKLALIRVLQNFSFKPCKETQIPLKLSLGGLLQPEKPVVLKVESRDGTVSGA
# Caspase-3 (Homo sapiens), sequence (P42574 whole entry, looked up): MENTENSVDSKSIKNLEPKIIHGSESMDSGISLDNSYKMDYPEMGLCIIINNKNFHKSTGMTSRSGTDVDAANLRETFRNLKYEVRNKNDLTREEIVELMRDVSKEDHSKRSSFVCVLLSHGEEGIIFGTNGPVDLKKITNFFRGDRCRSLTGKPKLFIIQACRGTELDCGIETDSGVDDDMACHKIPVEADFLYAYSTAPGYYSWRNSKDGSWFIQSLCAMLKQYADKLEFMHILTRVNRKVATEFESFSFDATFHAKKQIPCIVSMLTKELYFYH
# Cytochrome P450 2C19 (Homo sapiens), sequence (P33261 whole entry, looked up): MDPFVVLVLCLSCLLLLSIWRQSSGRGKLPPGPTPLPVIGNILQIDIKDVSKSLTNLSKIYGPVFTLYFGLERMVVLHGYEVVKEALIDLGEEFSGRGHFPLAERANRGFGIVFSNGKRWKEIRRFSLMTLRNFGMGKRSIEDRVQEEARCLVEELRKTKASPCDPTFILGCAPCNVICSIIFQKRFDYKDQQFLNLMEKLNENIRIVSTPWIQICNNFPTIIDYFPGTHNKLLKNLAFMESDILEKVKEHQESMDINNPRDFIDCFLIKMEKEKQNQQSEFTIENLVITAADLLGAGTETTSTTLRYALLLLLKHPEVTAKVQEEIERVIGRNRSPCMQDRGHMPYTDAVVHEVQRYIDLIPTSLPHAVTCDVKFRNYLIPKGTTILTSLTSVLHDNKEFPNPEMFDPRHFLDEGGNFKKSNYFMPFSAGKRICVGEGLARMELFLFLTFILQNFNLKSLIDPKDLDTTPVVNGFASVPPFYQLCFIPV
compound,measurement,setting,value
CCN(Cc1cccnc1)C(=O)c1cccc(Cl)c1[C@]1(C)C(=O)N(Cc2ccc(OC)cc2OC)c2ccc(Cl)cc21,outcome,[1],inactive
same,outcome,[2],inactive
same,AC50,[3],11.4 µM (active)
same,AC50,[4],11.4 µM (active)
same,outcome,[5],inactive
same,outcome,[6],inactive
same,outcome,[7],inactive
same,AC50,[8],22.2 µM (active)
same,AC50,[9],12.5 µM (active)
same,AC50,[10],25.8 µM (active)
same,AC50,[11],26.1 µM (active)
same,AC50,[12],25.8 µM (active)
same,AC50,[13],26.2 µM (active)
same,AC50,[14],16.1 µM (active)
same,AC50,[15],16.7 µM (active)
same,AC50,[16],25.9 µM (active)
same,AC50,[17],11.5 µM (active)
same,AC50,[18],15.5 µM (active)
same,outcome,[19],inactive
O=C1CCC(C2CCCCC2)CC1,outcome,[1],inactive
same,outcome,[2],inactive
same,outcome,[3],inactive
same,outcome,[4],inactive
same,outcome,[5],inactive
same,outcome,[6],inactive
same,outcome,[7],inactive
same,AC50,[8],72.5 µM (active)
same,outcome,[9],inactive
same,outcome,[10],inactive
same,outcome,[11],inactive
same,outcome,[12],inactive
same,outcome,[13],inactive
same,outcome,[14],inactive
same,outcome,[15],inactive
same,AC50,[16],32.5 µM (active)
same,outcome,[17],inactive
same,outcome,[18],inactive
same,outcome,[19],inactive
Oc1ccccc1,outcome,[1],inactive
same,outcome,[2],inactive
same,outcome,[3],inactive
same,outcome,[4],inactive
same,outcome,[5],inactive
same,outcome,[6],inactive
same,outcome,[7],inactive
same,outcome,[8],inactive
same,outcome,[9],inactive
same,outcome,[10],inactive
same,outcome,[11],inactive
same,outcome,[12],inactive
same,outcome,[13],inactive
same,outcome,[14],inactive
same,outcome,[15],inactive
same,outcome,[16],inactive
same,outcome,[17],inactive
same,outcome,[18],inactive
same,outcome,[19],inactive
